# Source: paper PMC12350791
# Target: PRPF8 (UniProt Q6P2Q9)
# Test: cross-linking mass spectrometry
# Conditions: DSBSO, in cells or nuclear extract, not told apart
# Sequence of USP39, Q53GS9 (Q53GS9 whole entry): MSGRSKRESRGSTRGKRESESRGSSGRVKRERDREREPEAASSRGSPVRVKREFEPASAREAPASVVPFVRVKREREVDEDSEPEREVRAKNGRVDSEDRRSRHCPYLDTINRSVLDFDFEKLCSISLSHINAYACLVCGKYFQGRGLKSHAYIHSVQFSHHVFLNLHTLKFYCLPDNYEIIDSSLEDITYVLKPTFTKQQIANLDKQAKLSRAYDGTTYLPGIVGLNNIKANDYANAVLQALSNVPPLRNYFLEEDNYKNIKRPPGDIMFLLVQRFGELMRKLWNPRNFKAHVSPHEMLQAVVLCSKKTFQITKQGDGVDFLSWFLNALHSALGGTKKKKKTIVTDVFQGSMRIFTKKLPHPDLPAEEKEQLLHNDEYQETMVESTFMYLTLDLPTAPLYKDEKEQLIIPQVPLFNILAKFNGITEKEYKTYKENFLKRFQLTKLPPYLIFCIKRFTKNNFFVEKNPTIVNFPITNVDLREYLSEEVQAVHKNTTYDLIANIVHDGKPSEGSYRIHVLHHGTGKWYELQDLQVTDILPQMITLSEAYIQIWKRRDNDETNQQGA
# Sequence of EFTUD2, Q15029 (Q15029 whole entry): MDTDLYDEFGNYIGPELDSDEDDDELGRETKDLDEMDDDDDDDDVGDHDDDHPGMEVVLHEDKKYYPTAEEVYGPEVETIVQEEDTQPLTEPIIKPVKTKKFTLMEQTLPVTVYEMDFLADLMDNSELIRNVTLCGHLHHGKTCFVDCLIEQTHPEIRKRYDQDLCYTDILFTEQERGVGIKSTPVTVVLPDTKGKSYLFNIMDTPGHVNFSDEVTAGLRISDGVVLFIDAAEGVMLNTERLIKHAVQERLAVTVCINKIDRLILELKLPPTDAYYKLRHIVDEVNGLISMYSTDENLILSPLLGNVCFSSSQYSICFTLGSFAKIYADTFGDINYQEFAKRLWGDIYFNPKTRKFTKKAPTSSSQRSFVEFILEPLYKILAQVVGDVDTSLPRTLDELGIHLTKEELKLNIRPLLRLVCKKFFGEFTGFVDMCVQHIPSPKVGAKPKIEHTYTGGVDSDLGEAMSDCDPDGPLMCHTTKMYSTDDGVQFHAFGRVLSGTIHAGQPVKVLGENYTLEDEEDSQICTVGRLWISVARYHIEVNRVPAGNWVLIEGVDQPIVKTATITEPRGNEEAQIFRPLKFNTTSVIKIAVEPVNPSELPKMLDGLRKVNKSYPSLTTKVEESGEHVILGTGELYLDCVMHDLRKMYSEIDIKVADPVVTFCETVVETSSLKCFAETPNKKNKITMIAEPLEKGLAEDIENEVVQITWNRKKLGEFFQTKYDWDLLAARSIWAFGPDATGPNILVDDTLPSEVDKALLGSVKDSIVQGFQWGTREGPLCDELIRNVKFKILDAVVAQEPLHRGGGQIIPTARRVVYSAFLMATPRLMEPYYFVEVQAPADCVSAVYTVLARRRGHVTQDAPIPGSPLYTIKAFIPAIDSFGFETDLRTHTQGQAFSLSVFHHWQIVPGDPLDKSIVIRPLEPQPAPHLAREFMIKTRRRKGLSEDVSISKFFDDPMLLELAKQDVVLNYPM
# Sequence of PLRG1, O43660 (O43660 whole entry): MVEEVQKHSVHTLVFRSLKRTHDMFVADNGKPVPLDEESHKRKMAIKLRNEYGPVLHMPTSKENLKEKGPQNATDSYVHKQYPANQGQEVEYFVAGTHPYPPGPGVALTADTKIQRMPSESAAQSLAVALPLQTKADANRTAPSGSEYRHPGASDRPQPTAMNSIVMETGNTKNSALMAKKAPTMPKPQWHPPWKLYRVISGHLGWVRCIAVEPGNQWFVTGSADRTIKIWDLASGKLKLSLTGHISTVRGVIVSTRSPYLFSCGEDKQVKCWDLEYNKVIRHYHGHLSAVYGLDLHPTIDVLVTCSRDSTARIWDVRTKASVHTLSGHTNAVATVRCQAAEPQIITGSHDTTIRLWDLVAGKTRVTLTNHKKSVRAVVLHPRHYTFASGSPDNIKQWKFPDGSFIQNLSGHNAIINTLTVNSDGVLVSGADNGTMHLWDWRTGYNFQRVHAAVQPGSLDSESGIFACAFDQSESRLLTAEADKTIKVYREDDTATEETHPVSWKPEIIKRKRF
row,Substance,cross-linked residues
1,"PLRG1, O43660",K320 - K666
2,"EFTUD2, Q15029",K405 - K218
3,"USP39, Q53GS9",K508 - K983
